Data published in PubChem BioAssay (Tox21).
Unmarked numbers belong to inactive results. Records with an inconclusive call do not appear. Entries that show only a call come without a potency. Activity calls are given as the source filed them. Unless noted, the call rests on the fitted dose curve; in most records, active means well fitted curve in the direction sought with a large enough effect in the repeat runs; inconclusive means weak or mixed curves; inactive means no such curve, though single readings can be large; an effect the other way counts as inactive or inconclusive.

Key:
[1] = molecular target: Thyrotropin receptor (Homo sapiens) (UniProt P16473); assay: qHTS assay to identify small molecule antagonists of the thyroid stimulating hormone receptor (TSHR) signaling pathway (AID 1259385; calls by dose curve; further: nearly all actives have a fitted effect of over 20% in size; further: potency means the concentration at half of the fitted maximal effect)
Thyrotropin receptor (Homo sapiens), sequence (P16473 whole entry, looked up): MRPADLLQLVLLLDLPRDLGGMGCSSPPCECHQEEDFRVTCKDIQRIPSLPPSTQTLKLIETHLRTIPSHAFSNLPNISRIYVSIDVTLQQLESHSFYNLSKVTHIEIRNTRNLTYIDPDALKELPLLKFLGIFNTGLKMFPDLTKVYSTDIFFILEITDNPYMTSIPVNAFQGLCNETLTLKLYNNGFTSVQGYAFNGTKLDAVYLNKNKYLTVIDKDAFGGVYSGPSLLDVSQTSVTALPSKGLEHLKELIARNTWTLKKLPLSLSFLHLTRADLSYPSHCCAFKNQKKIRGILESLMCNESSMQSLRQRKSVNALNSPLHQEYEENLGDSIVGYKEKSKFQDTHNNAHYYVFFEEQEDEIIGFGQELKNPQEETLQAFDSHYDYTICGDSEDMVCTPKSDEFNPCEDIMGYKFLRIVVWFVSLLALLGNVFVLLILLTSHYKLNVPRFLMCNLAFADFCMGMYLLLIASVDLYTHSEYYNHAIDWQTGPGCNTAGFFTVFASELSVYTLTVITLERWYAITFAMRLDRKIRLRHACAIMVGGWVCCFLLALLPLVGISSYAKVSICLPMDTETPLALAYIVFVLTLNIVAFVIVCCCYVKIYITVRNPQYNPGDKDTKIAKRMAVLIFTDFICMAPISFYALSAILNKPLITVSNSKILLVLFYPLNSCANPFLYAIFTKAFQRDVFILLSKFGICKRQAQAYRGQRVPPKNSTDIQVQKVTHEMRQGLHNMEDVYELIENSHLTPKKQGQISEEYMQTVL
Method in brief: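 TSHR-HEK293 cells (800/well) plated 18 h, then compounds with Ro20-1724 and TSH at 1.5 ng/mL final, 30 min at room temperature. cAMP quantified by HTRF (cAMP-d2/anti-cAMP-cryptate, 1 h); 15 concentrations in triplicate.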

[2] = qHTS assay to identify small molecule agonists of the estrogen receptor alpha (ER-alpha) signaling pathway in the presence of an antagonist - cell viability counter screen (AID 1259386);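 further: series mostly up to about 92 µM; cells exposed to compounds for 22 h at 37 °C before the viability read; nearly all actives have a fitted effect of over 30% in size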
Method in brief: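 VM7Luc4E2 cells (endogenous full-length ER-alpha, 4×ERE-luciferase) were held 5 days in phenol red-free medium with 10% charcoal-stripped FBS, plated, then given 10.0nM ICI-182,780 and compounds at 15 concentrations for 22hr at 37C; viability read by CellTiter-Fluor fluorescence.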

[3] = molecular target: Progesterone receptor (Homo sapiens) (UniProt P06401); assay: qHTS assay to identify small molecule agonists of the progesterone receptor (PR) signaling pathway (AID 1346784; calls by dose curve; further: nearly all actives have a fitted effect of over 30% in size; further: potency means the concentration at half of the fitted maximal effect)
Progesterone receptor (Homo sapiens), sequence (P06401 whole entry, looked up): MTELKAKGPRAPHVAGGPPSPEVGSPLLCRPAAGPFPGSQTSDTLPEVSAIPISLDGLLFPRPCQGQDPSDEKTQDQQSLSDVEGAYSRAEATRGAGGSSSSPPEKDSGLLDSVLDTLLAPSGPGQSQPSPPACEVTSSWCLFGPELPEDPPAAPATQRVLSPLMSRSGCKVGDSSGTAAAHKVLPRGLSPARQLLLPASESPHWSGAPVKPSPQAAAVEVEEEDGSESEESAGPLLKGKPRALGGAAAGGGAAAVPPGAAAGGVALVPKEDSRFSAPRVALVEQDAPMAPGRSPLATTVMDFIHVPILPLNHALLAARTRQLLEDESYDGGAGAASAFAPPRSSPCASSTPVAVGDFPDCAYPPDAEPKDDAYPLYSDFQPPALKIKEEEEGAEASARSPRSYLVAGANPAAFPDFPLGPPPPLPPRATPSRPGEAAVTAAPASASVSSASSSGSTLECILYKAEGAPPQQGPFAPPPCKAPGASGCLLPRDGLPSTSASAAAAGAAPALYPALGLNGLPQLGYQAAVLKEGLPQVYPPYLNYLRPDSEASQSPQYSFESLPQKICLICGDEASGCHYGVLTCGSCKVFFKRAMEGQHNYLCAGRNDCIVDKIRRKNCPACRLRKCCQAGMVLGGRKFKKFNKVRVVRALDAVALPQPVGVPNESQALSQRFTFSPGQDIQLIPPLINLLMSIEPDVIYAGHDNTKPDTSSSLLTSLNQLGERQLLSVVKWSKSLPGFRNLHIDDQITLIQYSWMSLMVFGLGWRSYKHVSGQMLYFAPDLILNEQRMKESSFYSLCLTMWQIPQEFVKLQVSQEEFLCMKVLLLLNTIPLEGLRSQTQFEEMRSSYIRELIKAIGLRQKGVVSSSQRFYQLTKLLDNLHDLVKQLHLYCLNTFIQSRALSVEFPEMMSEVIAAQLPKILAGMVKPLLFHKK
Method in brief: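 Reporter assay, GripTite PR-UAS-bla HEK 293T cells: 16 hr exposure to DMSO-dissolved compounds at 37C, 5% CO2, in steroid-depleted (2% charcoal-stripped FBS) medium; beta-lactamase measured by FRET fluorescence.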

[4] = qHTS assay to identify small molecule antagonists of the progesterone receptor (PR) signaling pathway - cell viability counter screen (AID 1346798); further: nearly all actives have a fitted effect of over 50% in size; further: potency means the concentration at half of the fitted maximal effect
Method in brief: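 In the same plates used for the beta-lactamase readout, cell viability of compound- and R5020-treated PR-UAS-bla HEK293T cells (16 hr, 37C) was assessed by CellTiter-Glo luminescence.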

[5] = qHTS assay to identify small molecule antagonists of the TGF-beta/Smad signaling pathway - cell viability counter screen (AID 1346824); further: nearly all actives have a fitted effect of over 50% in size
Method in brief: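 SBE-bla HEK 293T cells, incubated overnight, then compound plus 0.25 ng/mL TGF-beta1 (stock added) for 5 hr at 37 C. Viability was read in the same wells by CellTiter-Glo luminescence after 30 min at room temperature.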

[6] = qHTS assay to identify small molecule agonists of the TGF-beta/Smad signaling pathway - cell viability counter screen (AID 1346829); further: top concentration of the series differs between compounds; nearly all actives have a fitted effect of over 45% in size
Method in brief: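 HEK 293T SBE-bla line, 5 hr compound exposure at 37 C, multiplexed CellTiter-Glo viability read by luminescence.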

[7] = qHTS assay to identify small molecule agonists of the TGF-beta/Smad signaling pathway (AID 1346859; active means well fitted activation curve with a large enough effect in the signal ratio in the repeat runs, not every such curve was filed as active; the % refers to the signal ratio; further: series mostly up to about 77 µM)
Method in brief: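 Screening used HEK 293T SBE-bla cells at 4,000/well. Test agents: 5 hr, 37 C. Detection: FRET substrate, 2 hr RT, then excitation 405 nm with emissions at 460 and 530 nm.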

[8] = molecular target: Thyrotropin-releasing hormone receptor (Homo sapiens) (UniProt P34981); assay: qHTS assay to identify small molecule agonists of the thyrotropin-releasing hormone receptor (TRHR) signaling pathway (AID 1346891; calls by dose curve; further: series mostly up to about 58 µM)
Thyrotropin-releasing hormone receptor (Homo sapiens), sequence (P34981 whole entry, looked up): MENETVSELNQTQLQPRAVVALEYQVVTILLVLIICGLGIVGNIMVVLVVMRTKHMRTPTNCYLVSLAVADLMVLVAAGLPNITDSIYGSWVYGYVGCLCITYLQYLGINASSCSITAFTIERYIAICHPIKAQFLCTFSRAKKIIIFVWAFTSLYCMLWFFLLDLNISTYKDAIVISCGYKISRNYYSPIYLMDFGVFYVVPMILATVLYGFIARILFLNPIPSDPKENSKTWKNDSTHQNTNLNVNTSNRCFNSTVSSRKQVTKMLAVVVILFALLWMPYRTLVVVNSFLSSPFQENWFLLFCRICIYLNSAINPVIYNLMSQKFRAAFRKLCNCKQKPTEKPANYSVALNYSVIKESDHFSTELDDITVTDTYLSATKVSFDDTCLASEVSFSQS
Method in brief: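 Readout was intracellular calcium fluorescence in TRHR-Hek293 cells. Cells were incubated 18 h, dye-loaded 2 h at 37 °C, and treated with compound in agonist mode.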

[9] = Human pregnane X receptor (PXR) small molecule agonists, qHTS cell viability counter screen (AID 1346977); further: nearly all actives have a fitted effect of over 50% in size
Method in brief: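 In each well, the PXR reporter HepG2 line was checked for viability: CellTiter-Fluor reagent added 23hr post-dosing, fluorescence read after 1hr incubation at 37C.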

[10] = Caspase-3/7 induction in CHO-K1 cells by small molecules, qHTS assay (AID 1346980); further: nearly all actives have a fitted effect of over 15% in size
Method in brief: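 Wild-type CHO-K1 cells exposed to compounds for 17hr at 37 C, 5% CO2. Caspase-3/7 activity then measured by Caspase-Glo 3/7 luminescence after 30min at room temperature.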

[11] = Caspase-3/7 induction in HepG2 cells by small molecules, qHTS cell viability counter screen (AID 1346981); further: nearly all actives have a fitted effect of over 30% in size; further: potency means the concentration at half of the fitted maximal effect
Method in brief: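 Wild-type HepG2 cells (2,000/well) were allowed to settle for 5 hr at 37 C, 5% CO2, then dosed with compounds in DMSO by pin transfer. After 16 hr at 37 C, CellTiter-Fluor was added and fluorescence read 1 hr later.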

[12] = molecular target: Nuclear receptor subfamily 1 group I member 2 (Homo sapiens) (UniProt O75469); assay: Human pregnane X receptor (PXR) small molecule agonists, qHTS assay (AID 1346982); further: nearly all actives have a fitted effect of over 35% in size; further: potency means the concentration at half of the fitted maximal effect
Nuclear receptor subfamily 1 group I member 2 (Homo sapiens), sequence (O75469 whole entry, looked up): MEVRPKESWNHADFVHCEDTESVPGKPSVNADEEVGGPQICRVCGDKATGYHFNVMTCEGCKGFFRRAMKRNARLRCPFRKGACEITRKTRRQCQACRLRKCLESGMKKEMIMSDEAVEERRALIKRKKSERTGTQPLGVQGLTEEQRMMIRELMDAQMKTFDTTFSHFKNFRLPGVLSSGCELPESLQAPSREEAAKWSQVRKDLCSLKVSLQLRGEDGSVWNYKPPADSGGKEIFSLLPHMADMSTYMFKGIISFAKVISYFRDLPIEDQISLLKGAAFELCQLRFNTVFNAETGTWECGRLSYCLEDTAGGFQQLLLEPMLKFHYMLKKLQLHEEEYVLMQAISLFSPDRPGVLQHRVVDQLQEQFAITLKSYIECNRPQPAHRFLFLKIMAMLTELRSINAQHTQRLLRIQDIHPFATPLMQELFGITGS
Method in brief: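 PXR-Luc HepG2 cells (CYP3A4 promoter-driven luciferase) were seeded in medium with 5% charcoal-stripped FBS, left 5 hr at 37 C, then exposed to compounds in DMSO for 24 hr. Luminescence was read after ONE-Glo addition.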

[13] = molecular target: Nuclear receptor subfamily 1 group I member 2 (Rattus norvegicus) (UniProt Q9R1A7); assay: Rat pregnane X receptor (rPXR) activation by small molecules, qHTS assay (AID 1346983); conditions: rPXR luciferase reporter cells, One-Glo luminescence, 24 h; max activation: active compounds read high; further: nearly all actives have a fitted effect of over 20% in size
Nuclear receptor subfamily 1 group I member 2 (Rattus norvegicus), sequence (Q9R1A7 whole entry, looked up): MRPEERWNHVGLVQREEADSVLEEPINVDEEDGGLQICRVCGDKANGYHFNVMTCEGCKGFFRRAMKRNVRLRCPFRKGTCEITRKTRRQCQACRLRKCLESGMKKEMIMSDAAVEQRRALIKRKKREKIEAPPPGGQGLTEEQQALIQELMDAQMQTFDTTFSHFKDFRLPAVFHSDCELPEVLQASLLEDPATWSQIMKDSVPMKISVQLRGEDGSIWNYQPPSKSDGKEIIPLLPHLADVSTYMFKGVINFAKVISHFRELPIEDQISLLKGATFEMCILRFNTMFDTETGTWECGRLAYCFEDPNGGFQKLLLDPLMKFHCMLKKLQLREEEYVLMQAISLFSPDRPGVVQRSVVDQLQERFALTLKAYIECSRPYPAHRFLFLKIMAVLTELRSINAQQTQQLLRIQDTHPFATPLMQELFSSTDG
Method in brief: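 Cell-based rPXR activation assay: rPXR cells, 2,000 per well, rested 5hr at 37 C, then exposed to compounds in DMSO for 24 hr at 37 C. Luciferase activity read by One-Glo luminescence after 30 min at room temperature.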

[14] = molecular target: Nuclear receptor subfamily 1 group I member 2 (Homo sapiens) (UniProt O75469); assay: CYP3A4 induction through human pregnane X receptor (PXR) by small molecules, qHTS assay (AID 1346984); further: nearly all actives have a fitted effect of over 40% in size
Method in brief: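 DPX-2 cells (HepG2 co-transfected with PXR and CYP3A4 promoter-luciferase) treated with compounds 24 h at 37C; luciferin-IPA CYP3A4 substrate 3uM final added for 3 h, then One-Glo; luminescence read. qHTS format.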

[15] = qHTS assay to identify small molecule agonists of the progesterone receptor (PR) signaling pathway - cell viability counter screen (AID 1346799; calls by dose curve; further: nearly all actives have a fitted effect of over 45% in size; further: potency means the concentration at half of the fitted maximal effect)
Method in brief: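 Multiplexed viability read: CellTiter-Glo luminescence, 30 min RT, following LiveBLAzer FRET measurement on PR-UAS-bla HEK293T cells exposed to compounds 16 hr.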

[16] = molecular target: Thyrotropin-releasing hormone receptor (Homo sapiens) (UniProt P34981); assay: qHTS assay to identify small molecule antagonists of the thyrotropin-releasing hormone receptor (TRHR) signaling pathway (AID 1346877; active means well fitted inhibition curve with a large enough effect in the repeat runs, not every such curve was filed as active; further: series mostly up to about 51 µM)
Method in brief: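 TRHR-expressing HEK293 cells were seeded, cultured 18 h at 37 °C, then loaded with calcium dye for 2 h. Compounds were pre-incubated 5 min at room temperature before 1 nM TRH (final) was added, and kinetic fluorescence was recorded for 3 min.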

[17] = Caspase-3/7 induction in HepG2 cells by small molecules, qHTS assay (AID 1346978); further: nearly all actives have a fitted effect of over 15% in size
Method in brief: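 Wild-type HepG2 cells, 2,000/well, settled 5 hr at 37 C and 5% CO2, then compound-treated for 17 hr; caspase-3/7 activity read by luminescent Caspase-Glo 3/7 after 30 min at room temperature.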

[18] = Caspase-3/7 induction in CHO-K1 cells by small molecules, qHTS cell viability counter screen (AID 1346979); further: nearly all actives have a fitted effect of over 35% in size
Method in brief: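 Following a 5hr settling period, CHO-K1 cells at 1,500 per well received DMSO-dissolved compounds. Cell viability was quantified 16hr later by CellTiter-Fluor fluorescence, measured after 1hr with reagent at 37C.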

[19] = molecular target: Progesterone receptor (Homo sapiens) (UniProt P06401); assay: qHTS assay to identify small molecule antagonists of the progesterone receptor (PR) signaling pathway (AID 1346795; active means well fitted inhibition curve with a large enough effect in the signal ratio in the repeat runs, not every such curve was filed as active; the % refers to the signal ratio)
Method in brief: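 Stimulus R5020 at 1 nM final; cells HEK293T PR-UAS-bla; medium with 2% charcoal-stripped FBS; compound exposure 16 hr at 37C, 5% CO2; detection by FRET beta-lactamase substrate, 2 hr, room temperature.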

[20] = molecular target: Nuclear receptor subfamily 1 group I member 2 (Homo sapiens) (UniProt O75469); assay: Human pregnane X receptor (PXR) activation by small molecules, qHTS assay (AID 1346985); further: nearly all actives have a fitted effect of over 40% in size
Method in brief: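 DPX-2 cells (HepG2 co-transfected with a PXR response element and a CYP3A4-promoter luciferase construct) were seeded at 2,000 per well, rested 5 hr at 37C, then exposed to DMSO-dissolved compounds for 24 hr. Activation was read as luciferase luminescence.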

Row | SMILES | Potency [1] | Potency [2] | Potency [3] | Potency [4] | Potency [5] | Potency [6] | Potency [7] | Potency [8] | Potency [9] | Potency [10] | Potency [11] | Potency [12] | max activation [13] | Potency [14] | Potency [15] | outcome [16] | Potency [17] | Potency [18] | Potency [19] | Potency [20]
1 | CCn1cc(C(=O)O)c(=O)c2cc(F)c(N3CCNCC3)cc21 | inactive | inactive | inactive | inactive | inactive | inactive | inactive | inactive | inactive | inactive | inactive | inactive | 7.46% | inactive | – | – | – | – | – | –
2 | COc1ccccc1N1CCN(CC(O)COc2cccc3ccccc23)CC1 (stereo not given) | inactive | inactive | inactive | – | inactive | inactive | inactive | – | – | inactive | – | – | – | – | 33.5 µM (active) | – | – | – | – | –
3 | Cc1ccc(C(C)(C)O)cc1 | inactive | inactive | inactive | inactive | inactive | inactive | inactive | inactive | – | inactive | inactive | inactive | – | – | inactive | inactive | inactive | – | – | –
4 | CC(C)=CCC/C(C)=C/CC/C(C)=C/CCC(=O)OC/C=C(\C)CCC=C(C)C | inactive | inactive | inactive | inactive | inactive | inactive | inactive | – | inactive | inactive | inactive | inactive | – | – | – | inactive | inactive | inactive | – | –
5 | Cc1ccc(CO)cc1 | inactive | inactive | 17.4 µM (active) | inactive | – | inactive | inactive | – | inactive | inactive | inactive | inactive | – | – | – | inactive | inactive | inactive | – | –
6 | C[C@@H](O)[C@H]1C(=O)N2C(C(=O)O)=C([C@H]3CCCO3)S[C@H]12 | – | – | – | – | – | – | – | – | – | – | – | – | – | inactive | – | – | – | – | – | –
7 | CC(C)(C)C(=O)C(=O)O | – | inactive | inactive | inactive | inactive | inactive | inactive | inactive | – | inactive | inactive | – | – | – | inactive | inactive | inactive | inactive | inactive | –
8 | OCCN1CCN(CCCN2c3ccccc3Sc3ccc(Cl)cc32)CC1 | 29.8 µM (active) | – | – | 23.7 µM (active) | inactive | inactive | inactive | inactive | – | – | 26.6 µM (active) | 10.6 µM (active) | 5.45% | – | 13.3 µM (active) | inactive | – | – | – | inactive
9 | O=C(/C=C/c1ccccc1)OCCc1ccccc1 | – | inactive | inactive | inactive | – | inactive | inactive | – | – | inactive | inactive | inactive | – | – | inactive | inactive | – | inactive | inactive | –
10 | O=C1Cc2cc(Cl)ccc2N1 | inactive | – | inactive | inactive | inactive | inactive | inactive | inactive | inactive | inactive | inactive | inactive | – | – | inactive | – | – | inactive | – | –
11 | Cc1cc(O)c(C)c(C)c1O | – | inactive | inactive | inactive | inactive | inactive | inactive | inactive | inactive | inactive | inactive | inactive | – | – | – | inactive | inactive | inactive | inactive | –
